Compound activity from PubChem.
Tau ThT inhib = qHTS for Inhibitors of Tau Fibril Formation, Thioflavin T Binding | Microtubule-associated protein tau (Homo sapiens), P10636 | recombinant tau K18 P301L, heparin-induced fibrillization, ThT fluorescence | Potency, µM (series often up to 57.4 µM), for inactives: at the top dose activity, negative = inhibition, most hits filed as inhibitors | 2.1% of 270,000 active | AID 1460, 2008; further: potency means the concentration at half of the fitted maximal effect; nearly all actives have a fitted effect of over 55% in size
Target sequence (P10636 561-689 P618L limits assumed): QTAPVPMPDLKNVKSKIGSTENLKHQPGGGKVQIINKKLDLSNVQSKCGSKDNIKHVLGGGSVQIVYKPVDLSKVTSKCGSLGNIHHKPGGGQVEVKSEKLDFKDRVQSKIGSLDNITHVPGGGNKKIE
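Aggregation was driven by heparin (20 uM final) acting on recombinant tau […] bearing P301L in 100 mM sodium acetate pH 7; fibrils were detected with Thioflavin T.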
Tau fluor cs = Counterscreen qHTS for Inhibitors of Tau Fibril Formation, Fluorescence Polarization. Potency, µM (top dose mostly 57.7 µM), for the others: at the top dose activity change, negative = decrease. tau K18 P301L (four-repeat tau fragment) Alexa594 fluorescence, heparin fibrillization. 0.93% of 280,000 active; further: potency means the concentration at half of the fitted maximal effect; nearly all actives have a fitted effect of over 55% in size
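Human K18 P301L tau (15 uM unlabeled plus 0.24 uM Alexa 594-labeled, final) in 100 mM sodium acetate pH 7 was mixed with compound and 20 uM heparin and incubated 6 hr at 37 C.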
PNC inhibitor = High Content Assay for Compounds that inhibit the Assembly of the Perinucleolar Compartment | PC3M PTB-GFP, PNC prevalence imaging, 16 h; active compounds read low | activity change (PNC), negative = inhibition, % at 10 µM | 3.1% of 140,000 active;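 active means readout at or below -70, meaning at least 70% loss of cells showing the perinucleolar compartment, a nuclear body marking cancer cells; inconclusive means readout between -30 and a set limit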;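 further: plate controls were DMSO wells for no effect and camptothecin positive control wells for full effect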
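Compounds are pinned in duplicate onto adhered PC3M cells stably expressing GFP-tagged PTB and incubated 16 h at 37 C. Cells are then fixed, nuclei stained with Hoechst, and PNC-positive cells counted.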
JMJD2E inh = qHTS Assay for Inhibitors of Human Jumonji Domain Containing 2E (JMJD2E); Potency, µM (doses to about 57.1 µM), for the others: at the top dose activity change, negative = inhibition, hits mostly inhibitors; 1.6% of 230,000 active; Lysine-specific demethylase 4E (Homo sapiens), B2RXH2; AID 2147, 2009; JMJD2E catalytic domain, FDH-coupled NADH fluorescence (FDH is formaldehyde dehydrogenase);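 further: potency means the concentration at half of the fitted maximal effect; 0% = wells with enzyme and -100% = buffer wells without enzyme; nearly all actives have a fitted effect of over 50% in size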
Target sequence (B2RXH2 1-337 limits assumed): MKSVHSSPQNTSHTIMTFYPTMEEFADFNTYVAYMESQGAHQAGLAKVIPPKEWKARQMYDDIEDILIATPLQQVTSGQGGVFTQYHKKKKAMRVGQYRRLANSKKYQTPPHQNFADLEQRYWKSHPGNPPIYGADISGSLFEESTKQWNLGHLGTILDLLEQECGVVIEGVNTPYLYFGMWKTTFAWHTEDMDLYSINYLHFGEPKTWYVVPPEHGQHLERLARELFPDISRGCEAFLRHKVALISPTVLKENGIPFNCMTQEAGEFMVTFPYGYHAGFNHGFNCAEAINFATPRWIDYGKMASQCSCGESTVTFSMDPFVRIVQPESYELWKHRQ
NPSR antagonist = qHTS Assay for Antagonists of the Neuropeptide S Receptor: cAMP Signal Transduction | CHO-NPSR cells, cAMP TR-FRET, antagonist mode | Potency, µM (highest dose often 38.3 µM), inactives show top-dose activity change, negative = inhibition, usual class: inhibitors | 1% of 220,000 active; further: potency means the concentration at half of the fitted maximal effect; nearly all actives have a fitted effect of over 50% in size
Tau fibril FP = qHTS for Inhibitors of Tau Fibril Formation, Fluorescence Polarization; K18 P301L tau heparin fibrillization, Alexa594 FP, 6 h; Potency, µM (series often up to 57.7 µM), for inactives: top-dose activity, negative = inhibition, most hits filed as inhibitors; 0.39% of 280,000 active; further: potency means the concentration at half of the fitted maximal effect; nearly all actives have a fitted effect of over 55% in size
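Read-out: fluorescence polarization of Alexa 594-labeled tau (0.24 uM), 555 nm excitation, 632 nm emission. Mixtures held 15 uM unlabeled K18 P301L, compound and 20 uM heparin, pH 7 acetate buffer, incubated 6 hr at 37 C.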
* marks the source's active call; other numbers are inactive results; ? = inconclusive; . = not tested or not shown; [ ] = another dose, or the depositor's remark. The list is not random: actives were taken first. Their share in the collection is about 5.1%. Unless noted, the call rests on the fitted dose curve; in most records, active means well fitted curve in the direction sought with a large enough effect; inconclusive means small, poorly fitted or top-dose-only effect, or another doubt; inactive means no such curve, though single readings can be large; an effect the other way counts as inactive or inconclusive. Unless noted, on the % scale 0 is the no-effect control and ±100 the full control effect.

SMILES | Tau ThT inhib | Tau fluor cs | PNC inhibitor | JMJD2E inh | NPSR antagonist | Tau fibril FP
CCN(c1ccccc1)S(=O)(=O)c1ccc(NC(=O)c2cc(=O)c3ccc(C)c(C)c3o2)cc1 | -11% | ? | . | . | . | -15%
CC(=O)Nc1ccc(Br)c2ccccc12 | 0% | -2% | . | -4% | -25% | -2%
CC(C)C(NS(=O)(=O)c1ccc2c(c1)oc(=O)n2C)C(=O)NCCc1ccccc1 (centres undefined) | -9% | -10% | . | . | . | -8%
Cc1ccc(Cl)cc1-n1c(=O)cc(N2CCN(c3ccccc3)CC2)[nH]c1=O | -10% | -13% | . | . | . | -11%
S=C(Nc1ccc(Oc2ccccc2)cc1)NC1CCCCCC1 | -6% | ? | -3 | -3% | -31% | -8%
COc1ccccc1N1CCN(c2nc3ccc(C)cc3nc2-n2nc(C)cc2C)CC1 | ? | ? | . | . | . | 0%
CCOC(=O)c1ccc(Nc2ncccc2[N+](=O)[O-])cc1 | 2.2µM* | -29% | . | -52% | 6% | -3%
Cc1nc(S/C(=C/c2ccc(-c3cc(Cl)ccc3C)o2)C(=O)O)n[nH]1 | 11µM* | -29% | . | 5µM* | 14%[7.67 µM] | -17%
COc1ccc(NC(=O)C(NC(=O)c2ccc(=O)[nH]c2)c2ccc(OC)cc2)cc1 (centres undefined) | 0% | -1% | -109* | 7% | 18% | -1%
Cc1cc(Cl)ccc1NC(=O)C1CCN(S(=O)(=O)c2ccc3[nH]c(=O)ccc3c2)CC1 | 0% | -6% | . | . | . | 13%
Cc1cccc(OCC(=O)Nc2ccc(S(=O)(=O)N3CCCC3)cc2)c1 | -7% | -26% | -99* | 8% | 3%[46.1 µM] | 4%
NC(=O)C[C@H](NC(=O)Cc1ccc(O)cc1O)C(=O)O | 0% | -5% | . | -6% | . | -10%
CCc1ccc(Nc2n[n+](C)c(-c3ccc(C(=O)O)cc3)s2)cc1 | 1% | 10% | . | ? | -35% | -4%
O=C(CN1C(=O)S/C(=C\c2ccc(Cl)cc2)C1=O)NNC(=O)c1ccccc1O | -1% | -22% | 26 | 18µM* | 1% | ?
COc1ccc(Nc2cc(C(=O)NCCCN(C)C3CCCCC3)c3ccccc3n2)cc1 | ? | 11µM*[quencher] | . | . | . | ?
CC1=C(C(N)=O)C(c2ccc(C(C)C)cc2)n2nc(SCc3ccccc3)nc2N1 (centres undefined) | 13% | -6% | . | . | . | -8%
COc1ccc(-c2nc(CSCC(=O)NCc3ccc4c(c3)OCO4)c(C)o2)cc1OC | 11% | 0% | -92* | 1% | 0% | 0%
Cc1oc2cc3oc(=O)c(CC(=O)NCc4ccccc4)c(C)c3cc2c1C | -2% | 3% | . | . | . | -4%
Oc1ccc2ccccc2c1N=Nc1ccccc1F | 16µM* | ? | . | ? | 5% | 0%
CCCCCn1c(SCCCC)nc2c1c(=O)[nH]c(=O)n2C | -9% | -1% | 5 | -6% | -20%[46.1 µM] | 14%
Cc1cc(O)c(C(C)C)cc1N=Cc1ccccc1O | 3.5µM* | ? | . | -31% | 35% | 8.9µM*
Cc1ccc(S(=O)(=O)N2CCN(c3ccc([N+](=O)[O-])c(NCCN4CCOCC4)c3)CC2)cc1 | ? | -21% | -83* | -6% | 0% | 11%
COc1ccc(NC(=O)CN2CCN(CC(=O)Nc3ccccc3Cl)CC2)cc1 | -3% | 1% | 51 | 6% | 0%[46.1 µM] | ?
O=C1CC(c2ccc(O)c(O)c2)Oc2c1ccc(O)c2O (centres undefined) | 16µM* | ? | . | 6.3µM* | 12% | ?
COc1ccccc1N1CCN(C(=O)c2cc3c(=O)n(C)c4ccccc4c3n2C)CC1 | ? | -9% | -88* | ? | -16%[46.1 µM] | -5%
SMILES | Tau ThT inhib | Tau fluor cs | PNC inhibitor | JMJD2E inh | NPSR antagonist | Tau fibril FP
CCCCNc1nc(Oc2ccc(=O)n(C)n2)nc(N2CCOCC2)n1 | 1% | 2% | . | . | . | 3%
CCCc1cc(C(=O)Nc2cccnc2)no1 | 10% | 5% | -106* | 5% | 0%[46.1 µM] | -3%
Cc1c(C(=O)Nc2cccc(Cl)c2)oc2ccc(S(=O)(=O)N(C)C3CCCCC3)cc12 | 3% | -16% | . | . | . | ?
COC(=O)[C@@H](N)CS | 14µM* | -28% | 14 | ? | 13% | ?
COC(=O)CCS(=O)(=O)c1cc(Cl)ccc1Cl | -3% | -6% | -138* | 6% | 2%[46.1 µM] | -3%
COc1ccccc1Nc1nc(-c2sc(NC(=O)c3ccco3)nc2C)cs1 | 3.5µM* | ? | -10 | -11% | -20%[46.1 µM] | 11%
Cc1cc(C)nc(SCCS(=O)Cc2ccc(Cl)cc2)n1 (centres undefined) | -16% | -3% | -110* | -1% | -27%[46.1 µM] | -7%
CN1CC=C2C(C#N)=C(N)C(C#N)(C#N)[C@H](c3ccoc3)[C@H]2C1 | 22µM* | ? | -81* | ? | -14%[46.1 µM] | ?
CC(=O)C1=C(O)C(=O)N(c2ccc(S(N)(=O)=O)cc2)C1c1cccc([N+](=O)[O-])c1 (centres undefined) | -13% | -7% | . | 0% | -20% | 4%
COc1cc(OC)cc(-c2nc3cc(C)ccc3o2)c1 | 12% | 9% | -117* | -1% | -8%[46.1 µM] | 13%
CCOC(=O)c1cc(-c2ccc(/C=C3/C(=O)NC(=O)C(C#N)=C3C)o2)ccc1Cl | ? | ? | -13 | ? | -17%[46.1 µM] | -11%
COc1ccccc1CNC(=O)c1ccc2[nH]c(C)c(C)c2c1 | ? | ? | . | . | . | 0%
COc1ccc(S(=O)(=O)NC2(C(F)(F)F)N=C(c3ccccc3)NC2=O)cc1 (centres undefined) | -7% | -6% | -113* | 8% | 2% | -2%
CC(=O)Nc1sc(N/N=C\c2ccccc2)nc1-c1cccs1 | 10µM* | ? | -21 | -5% | 2% | -6%
CC(=O)N1CCc2c(sc3c2c(=O)n(-c2ccccc2)c(=O)n3CC(=O)Nc2ccccc2C)C1 | 4% | -7% | . | . | . | -1%
COc1ccc(C2NC(C(=O)O)Cc3c2[nH]c2ccccc32)cc1OC (centres undefined) | -2% | -2% | -98* | -1% | 15%[46.1 µM] | 6%
CNC(=O)/C(C#N)=C\c1ccc(CNS(=O)(=O)c2ccccc2)o1 | 1% | 8% | ? | 3% | 1% | -6%
Oc1ccc(/C=N/N2CCOCC2)c(O)c1O | 8.9µM* | -27% | . | 25µM* | 1% | 10µM*
Cc1ccc(Nc2nc(-c3ccncc3)nc3ccccc23)cc1 | -2% | -20% | . | ? | 20% | -8%
COc1cc(CNc2ccc(N3CCCC3)cc2)cc(Cl)c1OC | 4µM* | ? | . | 14µM* | -12% | ?
CCOc1cc(/C=N/Nc2nc(-c3cccs3)c(NC(C)=O)s2)ccc1O | 25µM* | ? | . | -23% | -20% | -12%
